Measured values taken from PubChem BioAssay AID504916 (The Scripps Research Institute Molecular Screening Center, 2011).
The list shows a part of the results. Values without a mark were called inactive. How the calls were made is not given here.

biological target: 5-hydroxytryptamine receptor 5A (Homo sapiens) (UniProt P47898); test: inverse agonism at human 5-HT5A receptor – cell-based, luminescence, confirmation (AID 504916); settings: HTR5A-expressing cells, at 9.3 µM, stronger effect = higher value;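 further: 0% = cells with DMSO and 100% = no cells with DMSO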
Sequence (P47898 whole entry, looked up): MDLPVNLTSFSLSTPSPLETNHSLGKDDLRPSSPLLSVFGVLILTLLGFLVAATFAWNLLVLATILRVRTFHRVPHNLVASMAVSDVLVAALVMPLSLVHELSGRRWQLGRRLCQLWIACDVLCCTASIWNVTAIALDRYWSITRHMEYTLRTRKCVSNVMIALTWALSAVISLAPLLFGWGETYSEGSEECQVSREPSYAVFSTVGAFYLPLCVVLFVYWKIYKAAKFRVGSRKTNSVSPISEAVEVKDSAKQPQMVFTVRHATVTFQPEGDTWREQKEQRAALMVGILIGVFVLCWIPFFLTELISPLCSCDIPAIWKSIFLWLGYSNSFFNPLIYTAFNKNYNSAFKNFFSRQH

| SMILES | inhibition |
| --- | --- |
| O=C(/C=C/c1ccc(Cl)c([N+](=O)[O-])c1)c1ccc(O)cc1 | -8.27% |
| Cc1cc(C)n(-c2ccc(Cl)c(C(=O)O)n2)n1 | -6.82% |
| COc1ccc(-c2nnc(SC(C)C(=O)NC3CC3)o2)cc1 (configuration not stated) | 1.03% |
| O=c1ccc2c(-c3ccccc3S(=O)(=O)O)c3ccc(O)c(O)c3oc-2c1O | -16.7% |
| CCCCCCCCc1c(O)nc(-n2[nH]c(C)c(CCO)c2=O)[nH]c1=O | -15.1% |
| CCOC(=O)NC(=O)C(=CNc1cccc(OC)c1)C(=O)NC(=O)OCC | -98.8% |
| Cc1noc(C)c1COc1cccc(C(=O)Nc2cccnc2)c1 | 4.42% |
